Measured values from PubChem BioAssay (NCI).
The panel holds about 83,000 compounds, 20% with a hit somewhere; the sample as a whole holds those more often.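 Note: values are percent growth. 100 is the growth of untreated cells, values between 100 and 0 indicate rising inhibition; between -100 and 0 indicates cell death.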 Calls of active or inactive are those of the source. Rule for the calls: active = growth percent below 10; inactive = the rest.

Key:
Experiment in all cases: NCI-60 one-dose screen, 48 h (100 = growth as untreated, 0 = no growth, -100 = all killed)
Conditions in all cases: 10 µM unless noted
[1] = test system: RPMI-8226 leukemia
[2] = test system: OVCAR-5 ovarian
[3] = test system: OVCAR-4 ovarian
[4] = test system: SK-OV-3 ovarian
[5] = test system: IGROV1 ovarian
[6] = test system: OVCAR-3 ovarian
[7] = test system: HS 578T breast
[8] = test system: NCI/ADR-RES ovarian
[9] = test system: T-47D breast
[10] = test system: BT-549 breast
[11] = test system: MDA-MB-435 melanoma
[12] = test system: SW-620 colon
[13] = test system: MCF7 breast
[14] = test system: HCT-116 colon
[15] = test system: HCC-2998 colon
[16] = test system: KM12 colon
[17] = test system: OVCAR-8 ovarian

Measured: growth

O=C(CN1CCN(c2ccc(Cl)cc2)CC1)N1CCN(c2nnc(-c3ccc(Cl)cc3)c(-c3ccc(Cl)cc3)n2)CC1
active: [1] 8.48%
inactive: [2] 103% | [3] 74.2% | [4] 111% | [5] 37.7% | [6] 78.4% | [7] 71.7% | [8] 72.9% | [9] 52.4% | [10] 89.3% | [11] 73.4% | [12] 80.6% | [13] 56.7% | [14] 47.2% | [15] 84.9% | [16] 63%

O=C(O)C1CCN(S(=O)(=O)c2ccc(-c3ccccc3)cc2)CC1
inactive: [1] 58.7% | [17] 81.4% | [3] 106% | [4] 111% | [6] 112% | [7] 113% | [8] 117% | [9] 107% | [10] 109% | [11] 120% | [12] 98.2% | [14] 112% | [15] 93.6% | [16] 111%

O=Nc1c2cccnc2n2nnc3ccc(Cl)cc3c12
active: [1] -63.1% | [17] -26.8% | [3] -27.7% | [6] -29.5% | [12] -67.3% | [13] -10.6% | [14] 0.54%
inactive: [2] 94.9% | [4] 92.2% | [7] 70% | [11] 70.4% | [15] 93.1% | [16] 25.2%

COc1ccc(N2CCN(CC(=O)N3CCN(c4nnc(-c5ccccc5)c(-c5ccccc5)n4)CC3)CC2)cc1
inactive: [2] 90.3% | [3] 49.8% | [4] 80.7% | [6] 49.5% | [7] 54.7% | [10] 47.8% | [11] 45.2% | [12] 54.6% | [13] 36.4% | [14] 29.5% | [15] 62.4% | [16] 37.2%
active: [1] 1.97%

COc1ccc(N2CCN(CC(=O)N3CCN(c4nnc(-c5ccc(Cl)cc5)c(-c5ccc(Cl)cc5)n4)CC3)CC2)cc1
inactive: [2] 91.6% | [3] 55.5% | [4] 99.5% | [6] 52% | [7] 52.9% | [8] 61.7% | [9] 31.6% | [10] 66.1% | [11] 57.5% | [12] 69.2% | [13] 37.3% | [14] 29.2% | [15] 51%
active: [1] -14.8%

CCOc1cc(/C=C/C(=O)C(C(=O)/C=C/c2ccc(OC(=O)CNc3nc4ccccc4[nH]3)c(OCC)c2)C(=O)CNc2nc3ccccc3[nH]2)ccc1OC(=O)CNc1nc2ccccc2[nH]1
active: [1] -74.4% | [17] 9.36% | [6] -2.21% | [7] -4.12% | [10] -31.3% | [11] -37.6% | [12] -71.4% | [13] 0.893% | [14] -61.3% | [15] -41.5% | [16] -70.8%
inactive: [2] 11.5% | [3] 26.9% | [4] 29.4% | [8] 24.3%

O=C(CN1CCN(c2ccc(Cl)cc2)CC1)N1CCN(c2nnc(-c3ccccc3)c(-c3ccccc3)n2)CC1
active: [1] -23.4%
inactive: [2] 86.4% | [3] 30.6% | [4] 85% | [6] 40.9% | [7] 62.6% | [8] 39.2% | [9] 19.7% | [10] 44.9% | [11] 48.8% | [12] 46.9% | [13] 20.9% | [14] 16.7% | [15] 56.9% | [16] 36.6%

COc1ccc(CC(=O)Nc2nn3c(-c4cc(C(F)(F)F)cc(C(F)(F)F)c4)nnc3s2)cc1
inactive: [1] 39.7% | [17] 65% | [2] 96% | [3] 66.3% | [5] 59.9% | [6] 53.5% | [7] 75.6% | [8] 69.1% | [9] 42.7% | [11] 57.1% | [12] 84.2% | [13] 66.9% | [14] 61.9% | [16] 65.7%

COc1ccc(C(=O)/C=C/c2ccc(C)cc2)cc1OC
active: [5] -18.8% | [6] 4.42%
inactive: [1] 18.9% | [2] 90.1% | [3] 72.6% | [4] 97.7% | [8] 71.2% | [10] 89.8% | [11] 97.1% | [12] 24.7% | [13] 35.5% | [14] 30.1% | [15] 90.1% | [16] 20.1%

CC(C)Cn1cnc2c(NCn3nc(-c4cc(Cl)cc(Cl)c4Cl)n(/N=C/c4ccc(Cl)cc4)c3=S)nc3ccccc3c21
inactive: [1] 44.3% | [17] 72.4% | [2] 92.1% | [3] 71.1% | [6] 98% | [7] 94% | [9] 71.3% | [10] 92.3% | [11] 110% | [12] 98.5% | [13] 97.2% | [14] 66.1% | [15] 80.6% | [16] 96.6%
active: [5] 4.11%

O=C(/C=C/c1ccc([N+](=O)[O-])cc1)c1ccc2c3c(cccc13)CC2
inactive: [17] 28.7% | [2] 89.8% | [3] 75.8% | [4] 91.4% | [6] 66.9% | [8] 83.3% | [9] 69.1% | [10] 84% | [11] 97.8% | [12] 47.1% | [13] 22% | [14] 38.6% | [15] 79.3%
active: [1] -14.1% | [7] -4.95%

CCCCCCCCCCCCC1CCCC(C)C1 (centres undefined)
inactive: [1] 99% | [17] 102% | [2] 105% | [4] 99.7% | [5] 91.6% | [6] 108% | [7] 93.3% | [9] 96.4% | [10] 102% | [11] 104% | [12] 101% | [13] 93.6% | [14] 94.9% | [15] 97.7% | [16] 91.3%

COc1cc(-c2n[nH]nc2-c2ccccn2)cc(OC)c1OC
inactive: [1] 85.1% | [2] 100% | [3] 88.2% | [4] 98.5% | [5] 78.2% | [6] 102% | [7] 98% | [8] 77.9% | [9] 87.2% | [10] 117% | [11] 106% | [12] 106% | [13] 96.2% | [14] 104% | [15] 105% | [16] 102%

Clc1ccc2nc(CI)c(CI)nc2c1
active: [1] -36.6%
inactive: [17] 93% | [2] 91% | [3] 100% | [6] 65.4% | [7] 158% | [8] 100% | [9] 85.3% | [10] 73.1% | [11] 23.8% | [12] 25.1% | [13] 22.4% | [14] 11% | [15] 100% | [16] 101%

COc1ccc2c(=O)c(OC)c(-c3cc(OC)c(OC)c(OC)c3)oc2c1
inactive: [1] 92.6% | [2] 101% | [3] 96.6% | [4] 114% | [6] 98.6% | [7] 91.9% | [10] 117% | [11] 105% | [12] 92.2% | [13] 88% | [14] 87.2% | [15] 82.5% | [16] 97.8%

N[C@H](CS)C(=O)O
inactive: [1] 101% | [2] 103% | [3] 102% | [4] 107% | [6] 122% | [7] 115% | [8] 112% | [9] 103% | [10] 98.3% | [11] 104% | [12] 106% | [13] 87.9% | [14] 112% | [15] 112% | [16] 109%

O=C(Nc1ccc(Cl)cc1)Nc1nc2ccc(OC(F)(F)F)cc2o1
inactive: [17] 85.4% | [2] 95.9% | [3] 83.7% | [4] 103% | [5] 130% | [6] 74.3% | [7] 143% | [8] 95% | [9] 41.1% | [10] 146% | [11] 112% | [12] 98.4% | [13] 76.6% | [14] 85% | [15] 140% | [16] 68.3%

N#Cc1c(NC(=O)c2ccco2)[n+]([O-])c2cc(Cl)c(Cl)cc2[n+]1[O-]
inactive: [1] 92.2% | [17] 100% | [2] 87.4% | [3] 100% | [4] 118% | [6] 109% | [7] 84.4% | [8] 88.7% | [9] 112% | [10] 94.4% | [11] 126% | [12] 119% | [13] 87.8% | [14] 105% | [15] 109% | [16] 131%
